PubChem BioAssay AID485317 (Broad Institute, 2010)
Among all 290,000 compounds or so, about 11,000 (3.8%) were called active.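 Rule for the calls: active = mean replicate inhibition above about 79%, with every replicate also reaching it (limit read from the data); inconclusive = only one of the two criteria met; inactive = mean below limit and not every replicate reaching it.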 The sample as a whole holds a higher share of actives than the screen did.

Target: FAD-linked sulfhydryl oxidase ALR (Homo sapiens) (UniProt P55789)
Sequence (P55789 whole entry, looked up): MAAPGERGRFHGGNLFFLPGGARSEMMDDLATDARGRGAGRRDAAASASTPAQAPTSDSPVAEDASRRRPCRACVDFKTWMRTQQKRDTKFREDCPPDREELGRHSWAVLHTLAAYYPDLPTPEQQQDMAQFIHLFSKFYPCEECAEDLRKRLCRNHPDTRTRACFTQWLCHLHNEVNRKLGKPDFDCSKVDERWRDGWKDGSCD
Assay: ALR-catalysed DTT oxidation blockers – biochemical, H2O2 detection, HRP-luminol luminescence, single point, primary screen (AID 485317)
Conditions: purified ALR, active compounds read high, concentration not given here

inhibition, inactive:
O=C(CNC(=O)Cc1ccccc1)N=Nc1c(O)[nH]c2ccc(Br)cc12 10.6%
C=CCSc1nc2c(c(=O)[nH]c(=O)n2C)n1Cc1ccccc1 -5.44%
CCn1c(-c2ccncc2)n[nH]c1=S 65.5%
CCCc1nc2c(c(=O)c3ccccc3n2C)c(=O)n1-c1cc(C)cc(C)c1 9.11%
O=C(COC(=O)/C=C/c1ccc(Br)o1)Nc1cccc(S(=O)(=O)N2CCOCC2)c1 -1.78%
CCCS(=O)(=O)Nc1ccc(-c2cn3c(n2)SCC3)cc1 4.68%
Cc1ccc(-c2nc(CS(=O)(=O)CC(=O)NCc3ccc4c(c3)OCO4)c(C)o2)cc1 -0.75%
O=C(C[C@H]1C/C=C\C[C@@H](NC(=O)OCC2c3ccccc3-c3ccccc32)C(=O)O[C@@H](c2ccccc2)CNC1=O)N[C@H](CO)Cc1ccccc1 0.728%
NCCN1CCN2C(=O)CN(C(=O)c3ccccc3)CC12 (centres undefined) 1.22%
CNC[C@@H]1Oc2c(NS(C)(=O)=O)cccc2C(=O)N([C@@H](C)CO)C[C@H]1C 6.23%
COc1cc(-c2n[nH]c(=S)n2Cc2ccccc2)cc(OC)c1OC 68.8%
Cc1cc(C)c(S(=O)(=O)N2CCC(C(=O)OCc3c(C)noc3C)CC2)c(C)c1 -4.27%
CC(C)(C)S(=O)(=O)c1ccccc1-c1noc(-c2ccccc2)c1C(N)=O -2.96%
Cc1ccc(-c2cc(C(=O)N/N=C/C=C/c3ccccc3)n[nH]2)o1 -7.61%
Cc1ccc(NC(=O)CN(C)C(=O)c2ccc(Cl)c(S(=O)(=O)NCc3ccco3)c2)cc1 -3.45%
Cc1noc(C)c1S(=O)(=O)N(C)C[C@H]1Oc2ccc(NC(=O)C3CCCCC3)cc2C(=O)N([C@H](C)CO)C[C@@H]1C 0.231%
COC(=O)c1ccc(COc2ccc(/C=N/NC(=O)C(=O)Nc3ccc(OC)cc3)cc2OC)o1 -5.05%
O=C(Nc1cccc(S(=O)(=O)N2CCCCC2)c1)c1cncc(Br)c1 -4.78%
O=C(NCc1ccc2c(c1)OCO2)c1cc([N+](=O)[O-])ccc1N1CCOCC1 -3.3%
CC(=O)N1CCCc2cc(S(=O)(=O)CCC(=O)N3CCN(c4ccccc4)CC3)ccc21 61.3%
Cc1[nH]c2ccccc2c1C(=O)CN1CC(C)CC(C)C1 (centres undefined) -7.59%
C[C@@H]1CN([C@@H](C)CO)C(=O)c2cccc(NS(=O)(=O)c3ccc(F)cc3)c2O[C@H]1CN(C)C(=O)NC1CCCCC1 -2.04%
NC(=O)NC(CC(=O)NNC(=O)c1ccccn1)c1ccc(Cl)cc1 (centres undefined) -14%
COc1ccc(/C=C2\SC(=O)N(CCC(=O)NC3CCS(=O)(=O)C3)C2=O)cc1 (centres undefined) -3.27%
COc1cc(-c2c(-c3ccc4c(c3)OCO4)noc2C)ccc1F 3.17%
COC(=O)c1c(NC(=O)c2ccccc2F)sc2c1C(C(=O)OC)CC2 (centres undefined) 1.9%
COc1ccc(-n2cc(CNC3CCOCC3)c(-c3cccc(F)c3)n2)cc1 -7%
COc1ccc(-c2c3c(=O)n(C)c(=O)n(C)c3cn2-c2cccc(OC)c2)cc1 -5.98%
CCN(CC(=O)NCc1cccs1)C(=O)c1ccc(OC)c(S(=O)(=O)N2CCOCC2)c1 -4.54%
Cc1ccc(NC(=O)C2CC(=O)N(c3ccc4c(c3)OCCO4)C2)cc1S(=O)(=O)N1CCCCCC1 (centres undefined) -0.304%
O=C(CCC(=O)c1cccs1)Nc1nc2ccccc2s1 -15.5%
c1ccc(-c2nnc(SCc3nc4ccccc4[nH]3)o2)cc1 -5.4%
O=C(CSc1nc2ccccc2c(=O)[nH]1)Nc1nc(-c2ccc(Br)cc2)cs1 -3.23%
CCC(=O)NNc1cc(=O)c2c(=O)n(C)c(=O)n(C)c2[nH]1 -4.74%
COc1ccc(CNC(=O)COC(=O)c2sccc2C)cc1OC 2.29%
Cc1cc(NC(=O)CSCc2ccccc2C)no1 29%
COc1cc(OC)cc(-c2c(-c3cccs3)c3cc(-c4ccc(OC)nc4)ccc3n2C)c1 -18.1%
CC(=O)Nn1cc2c(=O)n(C)c(=O)n(C)c2c1 -9.4%
O=C(O)c1ccccc1C(=O)Nc1ccccc1[N+](=O)[O-] -2.15%
CCOc1cc(C(=S)N2CCOCC2)ccc1O 2.75%
COc1ccc(OC)c(/C=C/C(=O)c2ccc3c(c2)OCO3)c1 3.84%
Cc1ccc(S(=O)(=O)N2CCN(C(=O)CN3C(=O)NC(C)(c4ccc(Cl)cc4)C3=O)CC2)c(C)c1 (centres undefined) -8.79%
O=C(NCC(=O)N1CCCC(C(F)(F)F)C1)c1ccccc1F (centres undefined) -7.32%
CCC(CC)NC(=O)/C=C/c1cccc([N+](=O)[O-])c1 -3%
Cc1nnc(NC(=O)CSc2nc(C3CCCCC3)nc3ccccc23)s1 -39.6%
Cc1ccc(OCc2nc3ccccc3n2C)cc1 -6.95%
CCOCCn1[nH]c2ccccc2c1=O 52.9%
Cc1ccc(CN2CCN(c3ccccc3Cl)CC2)o1 2%
CC1CN(C(=O)c2cc(COc3c(F)cccc3F)on2)CCN1C (centres undefined) -3.41%
O=C(OCC(=O)N1CCCCCC1)c1ccc(Br)c(S(=O)(=O)N2CCOCC2)c1 -8.29%
CN(C)C(=O)N=NC(=O)N(C)C -21.7%
COc1ccc(-c2cc(C(=O)N(C)CC(=O)Nc3ccccc3Cl)c3ccccc3n2)cc1OC -3.41%
Cc1csc2nc(O)c(C(=O)NCCN3CCOCC3)c(=O)n12 7.69%
Cc1ccc(Cl)c(OCC(=O)N(C)CC(=O)Nc2ccc(N3CCOCC3)cc2)c1 52.9%
COc1ccccc1-c1nnc(-c2ccc(F)cc2)o1 2.91%
COc1ccc(NC(=O)C(=O)NCC(c2ccco2)N2CCc3ccccc3C2)cc1 (centres undefined) -1.35%
Cc1cc(N2C(=O)C(O)=C(C(=O)c3ccc(C)o3)C2c2ccc(OCc3ccccc3)cc2)no1 (centres undefined) 38.2%
CN(Cc1cccs1)C(=O)CN1C(=O)c2ccccc2S1(=O)=O 1.6%
COc1ccc(S(=O)(=O)N2CCCCC2)cc1NC(=O)COc1ccccc1 -4.75%
O=C(c1ccc(Cl)nc1)N1CCN(S(=O)(=O)c2ccc3c(c2)OCCO3)CC1 0.752%
C[C@H](CO)N1C[C@H](C)[C@@H](CN(C)S(=O)(=O)c2ccc(F)cc2)Oc2ccc(NC(=O)CCC(F)(F)F)cc2C1=O -3.84%
CC1CCN(C(=O)/C(=C\c2ccccc2)NC(=O)c2ccccc2)CC1 8.11%
CCCNC(=O)CCn1cc(-c2ccc(OC)cc2)nc1CCN 10.4%
CCOc1cccc(/C=N/NC(=S)NCCN2CCOCC2)c1O 49.2%
Cc1ccc(NC(=O)COc2coc(CN3CCc4ccccc4C3)cc2=O)cc1Cl -8.1%
O=C(CCNC(=O)c1ccc(Br)cc1)NCC(c1ccco1)N1CCCCC1 (centres undefined) 1.52%
Cc1ccc(CN2CC(C(=O)NNC(=O)Cn3ccc(C(F)(F)F)n3)CC2=O)cc1 (centres undefined) -1.18%
CC1(C)CC[C@@]2(C(=O)O)C(C1)C1=CCC3[C@@]4(C)CC[C@H](O)C(C)(C)C4CC[C@@]3(C)[C@]1(C)C[C@H]2O (some centres undefined) -9.85%
CCOc1cc(N2CCOCC2)c(OCC)cc1NC(=O)COc1cccc(Cl)c1 -15.1%
Cc1nnc(SCC2=C(C(=O)O)N3C(=O)C(NC(=O)Cn4nc(C)c(Cl)c4C)C3SC2)s1 (centres undefined) -10.4%
CCCCNC(=O)C(=O)c1ccccc1NC(C)=O -1.84%
O=C(CSc1nc2ccccc2c(=O)n1CCCO)NC1CC1 0.869%

inhibition, active:
COc1cc(/C=C2/C(=O)NN(c3cccc(Cl)c3)C2=O)cc(Br)c1O 98.2%
COc1cc(/C=C(\C#N)c2nc3ccccc3[nH]2)ccc1O 99%
COc1ccc(NC(=O)CSc2ncnc3[nH]ncc23)cc1 98.6%
Cc1nc2ccccc2nc1N/N=C/c1ccc(O)cc1O 95.7%
CCN(CC)c1ccc2oc(=O)c(C)nc2c1 96.5%
COc1ccc2[nH]c(C(=O)N/N=C/c3cc(OC)c(OC)c(OC)c3)cc2c1 90.9%
C=CCn1c(C2CC(=O)N(c3ccc(C)cc3)C2)nc2ccccc21 (centres undefined) 87.3%
O=C(CSc1nc2ccc(Nc3nc(N4CCOCC4)nc(N4CCOCC4)n3)cc2s1)NCc1ccco1 98.7%
CCOc1cc(-c2nc3cc(C)ccn3c2NCC2CCCO2)ccc1O (centres undefined) 99.6%
Cc1ccc2nc(-c3ccccc3)cc(C(=O)O)c2c1 89.7%
O=c1cc(O)nc(SCc2ccccc2Cl)[nH]1 100%
COc1ccc(-c2nnc(SC(=O)N3c4ccccc4Sc4ccccc43)o2)cc1 94.9%
COc1cccc(-c2ccc(SCC(=O)N3CCN(c4ccccc4)CC3)nn2)c1 88.3%
Cn1cnnc1SCC(=O)Nc1ccc(N2CCOCC2)cc1 95.8%
Cc1cc(C)cc(OCC(=O)O/N=C(\N)Cc2ccc([N+](=O)[O-])cc2)c1 98.4%
CCOc1ccc(-n2c(SCC(=O)Nc3ccc(OC)cc3)nc3sc4c(c3c2=O)CCN(C)C4)cc1 98.6%
CCOc1cccc(/C=N/N2C(=O)CSC2=S)c1O 92.9%
CNS(=O)(=O)c1cnccc1N1CCN(c2cccc(C)c2)CC1 98.6%
CC(C)CC(CC(C)C)=NNC(=O)c1ccc(CSc2nncn2C)cc1 98.2%
CC(=O)Nc1ccc(-c2csc(NC=C3C(=O)OC(C)(C)OC3=O)n2)cc1 98.2%
O=C(NN=C1CCC(=NNC(=O)c2cccnc2)CC1)c1cccnc1 99.1%
Cc1nccn1CC(=O)N/N=C/c1ccc(O)c(O)c1 99.4%
